HP1b binding inh = inhibitors of HP1-beta chromodomain binding to methylated histone tails. P83916. AlphaScreen HP1-beta / biotin-H3K9me3 peptide binding. Potency, µM (titrated, usually from 114 µM), actives largely listed as inhibitors. actives 0.56% (n = 390,000). AID 540317; further: nearly all actives have a fitted effect of over 70% in size
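Compound inhibition of the preformed complex between 50 nM HP1-beta and 50 nM biotinylated H3K9me3 peptide was read by AlphaScreen. Buffer was PBS pH 7.4 with 0.01% Tween-20. Incubations ran 30 min at room temperature, with 10 ug/mL donor/acceptor beads.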
BAZ2B block = BAZ2B (human) inhibition; actives 4.4% (n = 360,000); Q9UIF8; AlphaScreen BAZ2B-H3K14Ac peptide displacement; Potency, µM (doses to about 114 µM), actives largely listed as inhibitors; AID 504333; further: nearly all actives have a fitted effect of over 60% in size
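In this displacement format the biotinylated H3(5-23) peptide acetylated at Lys14 serves as ligand at 50 nM, with BAZ2B at 50 nM in PBS pH 7.4 containing 0.01% Tween-20. Donor and acceptor beads are 10 ug/mL final.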
G9a inh = blocks human histone lysine methyltransferase G9a. AID 504332. G9a H3K9 monomethylation, AlphaScreen, 2 h. Potency, µM (series often up to 102 µM), actives largely listed as inhibitors. actives 8.8% (n = 350,000). Q96KQ7; further: nearly all actives have a fitted effect of over 75% in size
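Step 1: enzyme (final 20 nM) with compound, 15 min RT. Step 2: substrate peptide 500 nM and SAM 20 uM, 2 h RT. Step 3: anti-H3K9me1 antibody and AlphaScreen beads, 10 min, then plate read.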
JMJD2A Tudor = JMJD2A Tudor domain (human) inhibition | O75164 | AlphaScreen JMJD2A-Tudor / H3K4me3 peptide binding | Potency, µM (highest dose often 114 µM), usual class: inhibitors | actives 4.4% (n = 390,000) | AID 504339; further: nearly all actives have a fitted effect of over 50% in size
PLK1 PBD inh = PLK1 (human) polo-box domain binding inhibition; AID 720504; Plk1 PBD binding of FITC phosphopeptide, fluorescence polarization; P53350; actives 2.8% (n = 360,000); Potency, µM, hits mostly inhibitors; further: series mostly up to about 57 µM; nearly all actives have a fitted effect of over 65% in size
12-LOX inh = inhibitors of human 12S-lipoxygenase ALOX12; actives 1.1% (n = 580,000); Potency, µM (series often up to 108 µM), most hits filed as inhibitors; purified 12hLO, xylenol orange hydroperoxide absorbance
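Purified human 12hLO at 150 nM in 25 mM Hepes, 0.01% Triton X-100, pH 7.0, preincubated 15 min at room temperature with compound. Reaction started with 40 uM arachidonic acid, 30 min at room temperature. Hydroperoxide measured by Fe-xylenol orange, 573/405 nm absorbance ratio.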
Each line names hits and unclear results; the compound was inactive in the other large screens. Hits are enriched below; roughly 9% of the tested compounds scored in any of these assays. The call rests on the fitted dose curve; in most records, active means well fitted curve in the direction sought with a large enough effect; inconclusive means small, poorly fitted or top-dose-only effect, or another doubt; inactive means no such curve, though single readings can be large; an effect the other way counts as inactive or inconclusive.

O=C(O)CCc1ccc(-c2cccs2)n1NC(=O)c1ccc(Cl)cc1	12-LOX inh inconclusive
O=c1[nH]n(-c2ccc(F)cc2)c2ncccc12	none
N#Cc1ccc(NC(=O)CNc2cc(S(=O)(=O)N3CCOCC3)ccc2NCC2CCCO2)cc1 (configuration not stated)	G9a inh 39.8µM
Cc1ccc(-c2csc(NC(=S)NC(=O)/C=C/c3ccco3)n2)cc1	BAZ2B block inconclusive
COc1cccc(C(=O)N2CCN(Cc3ccc4c(c3)OCO4)CC2)c1OC	BAZ2B block 79µM, G9a inh inconclusive, JMJD2A Tudor 7.9µM
O=C(O)CN1C(=O)/C(=C\c2cccc(OCc3ccc(Cl)cc3Cl)c2)SC1=S	HP1b binding inh inconclusive, BAZ2B block 79µM, JMJD2A Tudor 50µM, PLK1 PBD inh 21µM, 12-LOX inh 25µM (no result: G9a inh)
CCOC(=O)N1CCC(NC(=O)CS(=O)(=O)Cc2nc(-c3ccc(OC)cc3)oc2C)CC1	JMJD2A Tudor inconclusive, PLK1 PBD inh 21µM
O=C(CCN1CCCCO1)N1CCCC(Nc2ccc(F)c(F)c2)C1 (configuration not stated)	none
O=c1c2ccccc2c(-c2ccccc2)nn1-c1cc(Cl)cc(Cl)c1	none
COc1ccc2[nH]c(=O)c(CNc3ccc(C)cc3C)cc2c1	G9a inh 20µM
CN(C)c1cccc(C(=O)NN2C(=O)NC3(CCCCC3)C2=O)c1	none
Cc1cccc(-n2c(C)cc(/C=N/NC(=O)c3cccc([N+](=O)[O-])c3C)c2C)c1	BAZ2B block inconclusive
COc1ccc(S(=O)(=O)N2CCOC23CCN(C(=O)c2ccccc2Br)CC3)cc1	none
Cc1ccc[n+](-c2nc([O-])sc2/C=N/Nc2ccc([N+](=O)[O-])cc2)c1	BAZ2B block 40µM, G9a inh 11µM
Cc1ccc(C2C=C(c3ccccc3)Nc3nc(N4C(=O)CCC4=O)nn32)cc1 (configuration not stated)	BAZ2B block 50µM, G9a inh inconclusive, JMJD2A Tudor 79µM, PLK1 PBD inh inconclusive
Cc1ccc(-c2nn(-c3ccccc3)cc2/C=C/C(=O)O)o1	BAZ2B block inconclusive, G9a inh 28µM
COc1ccccc1NC(=O)c1ccc(SCC(=O)NCc2ccccc2Cl)c([N+](=O)[O-])c1	none
CCOC(=O)CN(C(=O)COc1nc(-c2ccccc2)cc(C)c1C#N)c1cccc(OC)c1	none (no result: G9a inh)
CC(C)NC(=O)C1CCN(Cc2cccc(OCc3ccccc3)c2)CC1	none (no result: HP1b binding inh, BAZ2B block, G9a inh, JMJD2A Tudor)
O=C(CNCC1CCCO1)N1CCCc2ccccc21 (configuration not stated)	HP1b binding inh inconclusive, BAZ2B block 56.2µM, G9a inh inconclusive, JMJD2A Tudor 3.98µM
COc1cccc(OCC(O)CN2CCN(c3ccccc3)CC2)c1 (configuration not stated)	12-LOX inh inconclusive
O=C(OCCCN1CCCC1)C1(c2ccccc2)CCCC1	none
Cc1cc(/C=C2\SC(=S)N(Cc3ccco3)C2=O)c(C)n1-c1cccnc1	BAZ2B block 13µM, G9a inh inconclusive, PLK1 PBD inh 38µM, 12-LOX inh inconclusive
CCCCn1c(=O)n(CC(=O)Nc2ccc(C)c(Cl)c2)c(=O)c2c1ncn2Cc1ccco1	G9a inh 25.1µM
Fc1ccc(NC2=NCCCCC2)cc1	none
CC(C)C(C(=O)O)N1C(=O)/C(=C/C=C/c2ccco2)SC1=S (configuration not stated)	HP1b binding inh inconclusive, BAZ2B block 4.5µM, G9a inh 3.5µM, JMJD2A Tudor 3.5µM, PLK1 PBD inh 3µM (no result: 12-LOX inh)
CC(Sc1nc(-c2ccccc2)cc(C(F)(F)F)n1)C(=O)O (configuration not stated)	HP1b binding inh inconclusive, PLK1 PBD inh 27µM
Cc1ccc(C2C=C(c3ccccc3)Nc3nc(NS(=O)(=O)c4ccccc4)nn32)cc1 (configuration not stated)	G9a inh 14µM, 12-LOX inh inconclusive (no result: PLK1 PBD inh)
CCOC(=O)N1C(=O)[C@](CC)(c2ccccc2)N1C(=O)OCC	PLK1 PBD inh 17µM (no result: G9a inh)
CCN1CCN(S(=O)(=O)c2ccc(S(=O)(=O)NCC3CCCO3)cc2)CC1 (configuration not stated)	BAZ2B block inconclusive, G9a inh inconclusive
COc1cc(-c2nc3sccn3c2Nc2cccc(C)c2)ccc1O	HP1b binding inh inconclusive, BAZ2B block 13µM, G9a inh 11µM, JMJD2A Tudor 45µM (no result: PLK1 PBD inh)
O=C(CCc1nc2ccccc2o1)NC1CCCCCC1	none (no result: HP1b binding inh, BAZ2B block, G9a inh, JMJD2A Tudor, PLK1 PBD inh)
Cc1cc(N2C(=O)C(O)=C(C(=O)c3ccco3)C2c2ccc(O)cc2)no1 (configuration not stated)	JMJD2A Tudor inconclusive, 12-LOX inh inconclusive
CC(=O)c1ccc(OCC(O)Cn2nnc3ccccc32)cc1 (configuration not stated)	none
CCOc1ccc(N(C(C)C(=O)N2CCCC2)S(C)(=O)=O)cc1 (configuration not stated)	JMJD2A Tudor inconclusive, PLK1 PBD inh 18.9µM
O=c1c(C(c2ccccc2)c2c(O)nc3n(c2=O)CCCS3)c(O)nc2n1CCCS2	BAZ2B block inconclusive, PLK1 PBD inh inconclusive
CCOc1ccc(Oc2ccc(S(=O)(=O)N3CCOCC3)cc2NC(=O)CCNC(C)=O)cc1	none
CCC(=O)Nc1nc2ccccc2n1Cc1ccc(Cl)cc1	none
CC1CN(C(=O)N[C@@H](Cc2ccccc2)C(=O)O)CC(C)O1 (some centres not stated)	G9a inh 56µM, 12-LOX inh inconclusive
OCC[C@H]1C[C@@H](O)[C@H](O)[C@@]2(CCc3ccccc3CO2)O1	none
COc1ccc(N2CCN(C(=O)CCNC(=O)c3ccc(C(C)(C)C)cc3)CC2)cc1	BAZ2B block inconclusive, G9a inh 44.7µM, JMJD2A Tudor inconclusive
Cc1ccc(C(=O)N2CCC(n3cc(-c4nc(C5CC5)no4)nn3)C2)cc1 (configuration not stated)	none (no result: HP1b binding inh, BAZ2B block, G9a inh, JMJD2A Tudor, PLK1 PBD inh)
Cc1ccc2nc(N(Cc3cccnc3)C(=O)c3ccc4c(c3)OCCO4)sc2c1	none (no result: PLK1 PBD inh)
Cc1cc2nc3c(nc2cc1C)C1(C(=O)O)CCC3(C)C1(C)C (configuration not stated)	none
N#CCCN(C(=S)NC(=O)c1ccco1)c1ccccc1F	G9a inh 25µM, PLK1 PBD inh 30µM
COc1ccc(CNC(=O)C2CCN(S(=O)(=O)c3ccc4c(c3)NC(=O)CO4)CC2)cc1	BAZ2B block inconclusive (no result: G9a inh)
CCN(CC)CCCNC(=O)c1cccs1	none (no result: HP1b binding inh, BAZ2B block, G9a inh, JMJD2A Tudor, PLK1 PBD inh)
CC(C)N=c1scc(-c2ccco2)n1/N=C/c1ccc(O)c(O)c1	HP1b binding inh inconclusive, BAZ2B block 32µM, G9a inh inconclusive, JMJD2A Tudor 40µM, 12-LOX inh inconclusive
O=C(O)/C=C/C(=O)Nc1ccc(Cl)cc1C(=O)c1ccccc1	G9a inh 32µM
CC(C)OC(=O)c1ccccc1C(=O)c1ccc(N)c([N+](=O)[O-])c1	G9a inh 13µM
Cc1ccc(-n2c(SCC(=O)N3Cc4ccccc4CC3C(=O)O)nnc2-c2cccnc2)c(C)c1 (configuration not stated)	G9a inh 45µM
O=C(COn1nnc2ccc(S(=O)(=O)N3CCOCC3)cc21)NCCc1ccccc1	none
Cc1cc(N2C(=O)C(O)=C(C(=O)c3ccc(C)o3)C2c2cccs2)no1 (configuration not stated)	G9a inh inconclusive, 12-LOX inh inconclusive
CCCCC(=O)OCC(=O)Nc1cccc(S(=O)(=O)NC2=NCCCCC2)c1	JMJD2A Tudor inconclusive, PLK1 PBD inh 24µM
